Source: PubChem BioAssay AID504861 (Broad Institute, 2011)
Screen size: about 1,200 compounds; about 290 (24%) were called active. Not shown: some 3% with an inconclusive outcome.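 How the source made its calls: active means compounds lowering cell viability signal with fitted half-maximal concentration at most ten times their highest tested concentration; inconclusive means flat fit with 30 to 70% signal loss, or poor fit; inactive means the rest.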 Not all results are given here. Measured potencies and affinities stand elsewhere.

Test: cytotoxicity in HEK293T cells – cell-based, CellTiter-Glo luminescence, cherry-picks, cytotoxicity control for LMP1 NF-kB inhibitor project, dose response (AID 504861)
Settings: HEK293T viability, CellTiter-Glo ATP luminescence, 48 h; series mostly up to 26 µM

SMILES	outcome
CCn1c2ccccc2c2cc(NC(=O)c3ccccc3-c3ccccc3C(=O)O)ccc21	inactive
CCN(CC)Cc1cc(Nc2ccnc3cc(Cl)ccc23)ccc1O	inactive
O=S(=O)(c1ccc2c(c1)C(=NO)c1cc(S(=O)(=O)N3CCCCC3)ccc1-2)N1CCCCC1	inactive
Nc1nc(N)nc(-c2cc(Cl)ccc2Cl)n1	inactive
CCCc1cc(=O)c2c(O)ccc(OC)c2o1	inactive
CC1CCC(NC(=O)CC2Oc3ccccc3NC2=O)CC1 (stereo not drawn)	inactive
O=S(=O)(c1ccccc1)N1CCN(c2cc(-c3ccccc3)nc3ncnn23)CC1	inactive
Cn1cccc1CC(=O)NNC(=S)Nc1ccccc1Cl	inactive
COc1ccccc1NC(=O)C(=O)N/N=C(\C)CC(=O)Nc1ccccc1C(F)(F)F	inactive
CC(C)(C)n1nc(-c2ccc(F)cc2)c2c(N)ncnc21	inactive
CCc1nnc(NC(=O)c2cc(S(=O)(=O)N3CCN(CC)CC3)ccc2Cl)s1	inactive
COc1ccc(CCC(=O)Nc2ccc(C)c([N+](=O)[O-])c2)cc1	inactive
CN(C)S(=O)(=O)c1cccc(NC(=O)c2n[nH]c(=O)c3ccccc23)c1	inactive
CCc1ccc(-c2nnn(CCC(=O)OC)n2)cc1	inactive
Cc1ccc(C(=O)Nc2cccc(C(=O)N/N=C/c3ccccc3F)c2)cc1	inactive
Oc1cccc(/C=N/NC(=S)NCCN2CCOCC2)c1O	inactive
COc1ccccc1C1(CC(=O)O)CCOC(C)(C)C1 (stereo not drawn)	inactive
CCCN1C(=O)C2(SC(NC(C)=O)=NN2C(C)=O)c2cc(C)cc(C)c21 (stereo not drawn)	inactive
COc1ccc(OC)c2c1sc(=NC(=O)c1ccco1)n2C	inactive
Cc1ccc(NC(=S)Nc2cccc(S(=O)(=O)Nc3c(C)n(C)n(-c4ccccc4)c3=O)c2)cc1	inactive
Cc1ccc(C)c(S(=O)(=O)N2CCN(C(=O)c3ccc(C)s3)CC2)c1	inactive
O=C(Cn1ccc(C(F)(F)F)n1)Nc1cccc(S(=O)(=O)N2CCCCC2)c1	inactive
Cc1ccc(S(=O)(=O)N[C@H](C(=O)N2CCC(C(=O)N[C@@H](CC(=O)O)C(=O)O)CC2)C(C)C)cc1	inactive

SMILES	outcome
C=CCn1c(C)c(C(C)=O)c(N2CCN(C(c3ccccc3)c3ccccc3)CC2)nc1=S	inactive
COC(=O)c1ccc(COc2ccccc2/C=C/C(=O)c2ccc(OCC(=O)O)cc2)cc1	inactive
COc1ccccc1OCc1ccc(C(=O)c2ccccc2)cc1	inactive
COc1cccc(C(=O)N2CCN(c3nc4cc(C)cc(C)c4cc3C#N)CC2)c1	inactive
Cc1ccc(N2CCN(C3=NC(=O)/C(=C\c4cn[nH]c4-c4ccccc4)S3)CC2)cc1	inactive
Cc1cnc(NC(=O)c2ccc(OCC3CCCO3)cc2)s1 (stereo not drawn)	inactive
O=C(CSc1nnc(NC(=O)c2ccc3c(c2)OCO3)s1)NCc1ccco1	inactive
COc1ccc(C(=O)N(CN2CCCC2=O)c2cc(C)on2)cc1OC	inactive
O=C(C[n+]1ccccc1)N/N=C/c1ccc(O)cc1	inactive
COc1ccc(/C=C\C(=O)NCc2ccc3c(c2)cc(C)n3C)cc1OC	inactive
CCCCNC(=S)Nc1ccc([N+](=O)[O-])cc1	inactive
O=C(CCN1CCC(c2ccccc2)C1)c1ccc2c(c1)OCCO2 (stereo not drawn)	inactive
CC(=O)Nc1ccc(OCCCNC(=O)c2c(-c3ccccc3)noc2C)cc1	inactive
CC(C)c1ccc(OCc2cccc(C(=O)N/N=C/c3cccnc3)c2)cc1	inactive
O=C(CCc1ccccc1Cl)N1CCN(S(=O)(=O)c2ccccc2)CC1	inactive
O=C(O)c1ccc(N/N=C/c2cc3cc4c(cc3nc2Cl)OCCO4)cc1	inactive
O=C(Cc1cccc2ccccc12)Nc1ccc(-c2cc3ccccc3oc2=O)cc1	inactive
NC(=O)N/N=C/c1ccc(N2CCOCC2)s1	inactive
CC1(C)CC(NS(=O)(=O)c2ccc(F)cc2)CC(C)(C)N1	inactive
O=[N+]([O-])c1ccc(N2CCN(Cc3cccc([N+](=O)[O-])c3)CC2)cc1	inactive
O=c1[nH]c(=O)n([C@H]2C[C@H](O)[C@@H](CO)O2)cc1F	inactive
c1ccc(-c2nnc(-c3ccccn3)s2)nc1	inactive
Cc1c(NC(=O)c2cccc(NC(=O)COc3ccccc3C#N)c2)c(=O)n(-c2ccccc2)n1C	inactive

SMILES	outcome
Cc1ccc(C(=O)Nc2cccc(C(=O)O)c2)cc1S(=O)(=O)N1CCCCC1	inactive
Cc1nc(Nc2nc3ccccc3o2)nc2c1CCC2	inactive
Cc1cccc(C)c1Nc1nc2ccccc2o1	inactive
COc1ccc(C=NNc2nc3ccccc3s2)cc1	inactive
CC1CCCN(C(=O)COC(=O)c2n[nH]c3ccccc23)C1 (stereo not drawn)	inactive
COc1c(S(=O)(=O)N2CCN(c3ccc(F)cc3)CC2)ccc(Cl)c1Cl	inactive
CC(=O)c1ccc(-c2nc3c4ccccc4ccn3c2C(C)=O)o1	inactive
Cc1nn(-c2ccccc2)c(Cl)c1C1C(C#N)=C(N)Oc2n[nH]c(C)c21 (stereo not drawn)	inactive
CCCCN(c1ccccc1)c1ncnc(N)c1[N+](=O)[O-]	inactive
OC(CCCN1CCCCC1)(c1ccccc1)c1ccccc1	inactive
CN1CCN(CCOc2ccc(Cc3ccccc3)cc2)CC1	inactive
COc1ccc(/C=C/C(=O)OCC(=O)NCc2ccco2)cc1OC	inactive
NNC(=O)c1cccc(COc2ccc3c(c2)CCC3)c1	inactive
O=c1c([N+](=O)[O-])cn(Cc2ccccc2)c(=O)n1Cc1ccccc1	inactive
O=C1CSC(=S)N1Cc1ccccc1	inactive
CCOC(=O)C1=C(O)/C(=C/c2ccc(CNC(=O)C(=O)Nc3ccc(C)cc3)o2)N=C1C	inactive
O=C1CN(C(=O)c2ccc(F)c(S(=O)(=O)N3CCOCC3)c2)c2ccccc2N1	inactive
COC(=O)[C@H](C)[C@H]1C[C@]1(C)[C@H](NC(=O)OCc1ccccc1)c1ccccc1	inactive
Clc1ccccc1C1=Nn2c(nnc2-c2ccncc2)SC1	inactive
Cc1cc(N/N=C\c2ccc(Br)cc2)nc(-n2nc(C)cc2C)n1	inactive
COc1ccc(S(=O)(=O)N2CCN(C(=S)NCC3CCCO3)CC2)cc1OC (stereo not drawn)	inactive
Oc1c(N=NC(=S)Nc2ccccc2F)c2ccccc2n1Cc1ccccc1Cl	inactive
